# The list is not random: actives were taken first. Their share in the collection is about 2.3%.
# M1 ag parental: counter-screen for M1 agonists: effect in parental CHO-K1 cells; Fluo-8 calcium fluorescence; scaled to maximal ATP response, vehicle zero; activation, % at 3 µM; hit rate 0.48% among 360,000; AID 602248, 2012; in the data active means activation above about 15%;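 further: untransfected CHO-K1 host cells lacking M1 receptor as counterscreen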
# CHRM1 antagonist: human M1 muscarinic receptor antagonists, primary screen, CHO-K1 cells, Fluo-8 calcium fluorescence, 1536-well; CHO-K1 hM1, ACh EC80 antagonist; hit rate 1.3% among 360,000; Muscarinic acetylcholine receptor M1 (Homo sapiens), P11229; inhibition, % at 3 µM;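 active means percent inhibition above its own plate's cutoff, namely the mean of that plate's compound wells plus 3 SD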;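 further: peak over basal fluorescence ratio during 140 s after agonist addition; 0% = ACh EC80 plus DMSO and 100% = DMSO alone without agonist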
# Target sequence (P11229 whole entry, looked up): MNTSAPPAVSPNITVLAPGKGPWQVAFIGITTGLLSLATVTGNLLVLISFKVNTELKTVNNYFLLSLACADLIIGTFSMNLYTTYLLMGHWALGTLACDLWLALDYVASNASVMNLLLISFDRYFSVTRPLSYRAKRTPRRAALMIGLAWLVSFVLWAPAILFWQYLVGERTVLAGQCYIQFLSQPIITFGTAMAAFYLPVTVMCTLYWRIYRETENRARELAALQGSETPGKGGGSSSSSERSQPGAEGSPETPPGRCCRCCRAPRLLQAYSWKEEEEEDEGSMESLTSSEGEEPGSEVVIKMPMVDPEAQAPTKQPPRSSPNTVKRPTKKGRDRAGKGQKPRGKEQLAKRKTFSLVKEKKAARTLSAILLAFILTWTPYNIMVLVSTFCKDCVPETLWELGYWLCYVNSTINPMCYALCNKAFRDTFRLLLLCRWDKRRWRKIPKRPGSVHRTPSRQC
# M1 PAM parental: nonselective calcium activators in parental CHO-K1 cells, primary screen, counter-screen for M1 PAM project, cell-based, Fluo-8 calcium fluorescence, full deck, 1536-well. ATP EC20; 0% at ATP EC20, 100% at ATP max. activation, % at 3 µM. hit rate 0.02% among 360,000;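 active means activation above the run cutoff, the mean activation of all test compounds plus 3 SD, cut at about 40% in these data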;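 further: peak over basal fluorescence ratio in a 140 s read after ATP addition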
# CHO-K1 Ca antag: nonselective inhibitor or artifact in parental CHO-K1 cells. ATP-induced calcium, Fluo-8 fluorescence. inhibition, % at 3 µM. hit rate 0.6% among 360,000. AID 602250;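 active means inhibition above a per-plate cutoff, the plate's mean sample inhibition plus 3 SD, cut at about 24% in these data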;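 further: 0% = DMSO plus EC80 ATP and 100% = DMSO alone without ATP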
# M1 PAM: human M1 muscarinic receptor positive allosteric modulators, primary screen, CHO-K1 cells, Fluo-8 calcium fluorescence, 1536-well; Muscarinic acetylcholine receptor M1 (Homo sapiens), P11229; CHO-K1 hM1, ACh EC20; 0% = ACh EC20, 100% = maximal ACh; activation, % at 3 µM; hit rate 0.088% among 360,000; in the data active means activation above about 19%, passing the limit was not always enough
# M1 ag: human M1 muscarinic receptor agonists, primary screen, Fluo-8 calcium fluorescence, CHO-K1 cells, HTS; CHO-K1 hM1, agonist mode; 0% DMSO, 100% acetylcholine EC100; activation, % at 3 µM; hit rate 0.33% among 360,000;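 active means activation above the run's mean compound activation plus 3 SD, cut at about 16% in these data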;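 further: peak over basal fluorescence ratio within a 140 s kinetic read after compound addition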
# The depositor's hits bear a star; · = not tested or not shown.
SMILES,M1 ag parental,CHRM1 antagonist,M1 PAM parental,CHO-K1 Ca antag,M1 PAM,M1 ag
COC(=O)c1ccc(S(=O)(=O)NCCc2ccccc2OC)n1C,17.8*,-4.7,4.1,3.5,3.1,-1.9
Cc1ccc(C2C3=C(CC(C)(C)CC3=O)Nc3n[nH]c(C)c32)cc1 (configuration not stated),-0.1,0.4,-5.5,24.7*,3.5,0.6
O=C(CCCN1C(=O)NC2(CCCC2)C1=O)Nc1ccc(F)cc1,0.1,9.9,1.0,3.6,8.5,-1.1
COc1ccc(C(=O)NNC(=S)NC(=O)c2ccco2)cc1,6.9,-5.7,7.5,-4.5,1.9,7.0
CC(C)[C@H](NC(=O)[C@H](CCCN=C(N)N)NC(=O)NC(Cc1ccccc1)C(=O)O)C(=O)NC(C=O)CCCN=C(N)N (some centres not stated),0.3,-13.7,-5.9,26.8*,-1.7,-3.4
COc1ccc(-c2cc(-c3nc4ccccn4c3NCc3ccccc3)ccc2OC)cc1,10.8,86.6*,-22.3,51.5*,-32.1,3.9
CCOc1ccc(-c2n[nH]c(C)c2Oc2ccc(OC)cc2)c(O)c1,-0.2,7.6,-7.0,24.3*,-5.9,-3.8
Cc1ccc(NC(=O)C2=CC(c3ccc(C)cc3)=NS(=O)(=O)N2C)cc1,11.7,36.4*,-7.7,16.2,-22.8,3.7
CCN(CC)CC#CCC1(O)c2ccccc2-c2ccccc21,1.0,25.8*,5.6,-13.2,-24.4,-10.2
O=C(Nc1ccccc1C(=O)O)c1ccc(Br)c(S(=O)(=O)NCc2ccccc2)c1,-1.0,2.7,-5.4,1.9,2.5,1.2
COc1ccc(C2SCC(=O)N2c2ccc(OC)cc2)cc1 (configuration not stated),0.2,-3.7,-18.1,2.0,7.0,-3.1
Cc1sc2ncnc(NCC(O)c3ccc([N+](=O)[O-])cc3)c2c1C (configuration not stated),18.0*,33.6*,-0.2,27.1*,-20.3,0.3
CCOC(=O)N1CCN(CC(O)COc2ccc(OC)cc2C(C)(C)C)CC1 (configuration not stated),2.5,-0.7,15.3,-7.7,-1.2,-11.7
O=C(CNC(=O)c1ccccc1)NCCc1ccc(O)c(O)c1,0.2,-2.9,11.7,-12.4,31.0*,-3.8
Cc1cc(C)c(CN2CCN(CCCn3ccc(NC(=O)OCc4ccccc4)nc3=O)CC2)c(C)c1,2.2,42.4*,30.4,-12.9,-27.8,-3.6
CC(=O)Nc1ccc(S(=O)(=O)Oc2ccc(/C=C3\SC(N)=NC3=O)cc2)cc1,1.1,2.6,-0.8,10.8,3.0,-7.4
CCC(C)N(C)Cc1cccc(C2(O)CCN(S(=O)(=O)c3ccc(F)c(C)c3)CC2)c1 (configuration not stated),-0.3,81.4*,5.3,-12.5,-27.0,-11.3
O=C(Nc1ccccc1Cl)c1cc(C2CCCCN2C(=O)CCCc2ccccc2)on1 (configuration not stated),0.1,-7.7,-10.4,-1.7,6.0,-0.8
CCCc1ccc(C(=O)NNc2cccc(C)c2)cc1,3.6,2.9,8.8,-4.0,-1.6,-4.8
c1ccc2c(c1)[nH]c1c(N3CCC4(CC3)OCCO4)ncnc12,7.2,8.0,18.1,-12.7,-6.3,2.4
CN1CCN(c2ccc(NC(=O)COc3ccccc3[N+](=O)[O-])cc2)CC1,0.0,-6.6,5.0,2.6,12.4,-15.6
COc1cc(C(=O)NNC(=O)/C=C/c2ccccc2)cc(OC)c1OC,-0.1,-12.6,-19.6,13.8,7.2,-1.6
O=C(Cc1ccc(NC(=O)C2CCCN(C(=O)C3CC3)C2)cc1)Nc1cccc(C(=O)N2CCCCC2)c1 (configuration not stated),-0.1,-10.3,18.6,-24.0,4.9,-4.4
CC(C)C[C@H]1CN(CCCC[C@@H]2CNC(=O)C(=O)N2Cc2ccccc2)C(=O)C(=O)N1Cc1ccccc1,0.8,·,10.9,-10.8,·,·
CC(C)OCCCNC(=O)C1CCC(CNS(=O)(=O)c2cccc3nsnc23)CC1 (configuration not stated),0.5,-9.2,22.0,-4.7,8.5,-9.2
SMILES,M1 ag parental,CHRM1 antagonist,M1 PAM parental,CHO-K1 Ca antag,M1 PAM,M1 ag
O=C(CCCN=C1NS(=O)(=O)c2ccccc21)OCC(=O)c1ccc(F)cc1,9.2,-5.5,0.7,2.0,1.7,22.4*
O=C(NCc1cccnc1)c1cc([N+](=O)[O-])ccc1N1CCOCC1,1.3,-1.5,23.0,-23.7,-0.1,19.6*
O=Cc1ccc(N2CCCC2)c([N+](=O)[O-])c1,0.3,-7.3,22.6,-14.5,12.2,-6.8
COc1ccccc1C=NN=C(NN=Cc1ccccc1OC)NN=Cc1ccccc1OC,6.0,2.9,23.0,4.1,7.2,14.9
CCCCOCCCNc1ncnc2c1[nH]c1ccccc12,11.2,35.3*,-7.6,29.6*,-22.0,3.6
Cc1cc2c(c(=O)n1CC1CCCO1)C(c1ccc3c(c1)OCO3)C(C#N)=C(N)O2 (configuration not stated),0.4,-7.6,20.1,-9.2,9.0,-1.4
CC1(C)Cc2c(sc3nc(-c4cccs4)n(N)c(=O)c23)CO1,15.7*,24.6,-12.5,-3.9,-22.2,2.0
Cc1cc(C(=O)CSc2nc3ccccc3c(=O)[nH]2)c(C)n1CC1CCCO1 (configuration not stated),17.3*,25.4,1.6,23.7*,-10.3,-1.9
COc1ccc(NC(=O)CN2C(=O)COc3ccc(S(=O)(=O)N4CCCCCC4)cc32)cc1,0.2,-4.4,1.8,-11.5,0.6,-6.3
O=C1[C@H]2C(c3ccccc3)=NN(c3ccccc3)[C@H]2C(=O)N1c1ccccc1,-0.8,-9.7,5.8,-7.1,5.5,-3.1
O=C(CN1CCCC1c1cccs1)N1CCN(S(=O)(=O)c2cccc(F)c2)CC1 (configuration not stated),0.8,1.0,-5.3,-4.1,-3.3,-8.1
O=C(NCCCN1CCCC1)c1ccc2c(c1)N(Cc1ccc(F)cc1)C(=O)c1ccccc1S2=O (configuration not stated),0.4,25.8,12.8,-15.0,-15.1,-5.2
N=C1/C(=C/c2coc3ccccc3c2=O)C(=O)N=C2SC(c3ccco3)=NN12,62.8*,51.9*,-10.8,33.6*,-26.1,85.1*
Cn1c(-c2ccncc2)nc2ccccc21,-0.1,-5.5,0.7,-6.5,3.2,-4.9
COc1cccc(NC(=O)C(=O)NCCC2CCCCN2S(=O)(=O)c2ccccc2)c1 (configuration not stated),1.5,-10.7,3.2,-1.2,5.1,-3.6
